We go through 40 compounds from PubChem BioAssay (Tox21).

Records with an inconclusive call do not appear. Activity calls are given as the source filed them. Calls come from the whole dose curve; as a rule, active = well fitted cell-killing curve with a large enough effect in the repeat runs; inconclusive = weak or mixed curves; inactive = flat fitted curve, though single readings scatter.
% is set by controls: 0 for no effect and ±100 for the full control effect.

The assay in a line: qHTS assay to identify small molecule antagonists of the estrogen receptor beta (ER-beta) signaling pathway - cell viability counter screen (AID 1259382). Note: nearly all actives have a fitted effect of over 55% in size. The settings on record: ER-beta-UAS-bla HEK293T viability, CellTiter-Glo luminescence, 16 h; series mostly up to 92.4 µM. From the text: U.S. Tox21 Program National Center for Advancing Translational Sciences [NCATS] NIH Chemical Genomics Center [NCGC] U.S. Environmental Protection Agency [EPA] National Institutes of Environmental Health Sciences [NIEHS] National Toxicology Program [NTP] U.S. Food and Drug Administration [FDA] Tox21 Assay Overview: Estrogen receptor (ER), a nuclear hormone receptor, plays an important role in development, metabolic homeostasis and reproduction. Two subtypes of ER, ER-alpha and ER-beta, have similar expression patterns with some uniqueness in both types. Endocrine disrupting chemicals (EDCs) and their interactions with steroid hormone receptors like ER causes disruption of normal endocrine function. To identify the compounds that inhibit ER signaling, an ER-beta-UAS-bla GripTite cell line (Life Technologies, Madison, WI, USA) containing a beta-lactamase reporter gene under the control of an UAS response element was used to screen Tox21 10K compound library. The cytotoxicity of the Tox21 compound library against the ER-beta-bla cell line was tested in parallel by measuring the cell viability using CellTiter-Glo assay in the same wells.
Tox21 Assay Protocol Summary: ER-beta-UAS-bla HEK293T cells were dispensed at 2,000 cells/4 uL of assay medium containing 2% charcoal stripped FBS per well into black wall/clear-bottom 1536-well plates using a Multidrop Combi (ThermoFisher Scientific, Waltham, MA) dispenser. After the assay plates were incubated at a 37C and 5% CO2 for 6 hr, 23 nL of compounds dissolved in DMSO, positive controls or DMSO only was transferred to the assay plate by a Pintool station (Kalypsys, San Diego, CA), followed by addition of 1 uL (1nM as final concentration) of 17-beta-estradiol (E2) in assay medium using a Flying Reagent Dispenser (FRD, Aurora Discovery, San Diego, CA). The plates were incubated at 37C and 5% CO2 for 16 hr. Then 1 uL of LiveBLAzer B/G FRET substrate was added using a Flying Reagent Dispenser, the plates were incubated at room temperature for 2 hours, and fluorescence intensity was measured by an Envision plate reader (PerkinElmer, Shelton, CT). For cell viability readout that measures cytotoxicity, 4 uL/well of CellTiter-Glo reagent was added into the assay plates using a FRD. After 30 min incubation at room temperature, the luminescence intensity in the plates was measured using a ViewLux (PerkinElmer) plate reader.
For the compound `BrCCCCCBr`, the result was inactive.

Turning to `CCNC(=O)C1CC(C)CCC1C(C)C` (stereo not given), the compound was classed as inactive.

Consider `OCCC(F)(F)C(F)(F)C(F)(F)C(F)(F)C(F)(F)C(F)(F)C(F)(F)C(F)(F)F`, for which the result was inactive.

As for `N[C@@H](CCC(=O)Nc1ccc([N+](=O)[O-])cc1)C(=O)O`, the result was inactive.

With `Brc1ccc(-c2ccccc2)cc1`, the compound was called inactive.

For `CCc1ccc(C=O)cc1`, the compound was called inactive.

Consider `CO[C@@H]1[C@@H](OC(N)=O)[C@@H](O)[C@H](Oc2ccc3c(O)c(NC(=O)c4ccc(O)c(CC=C(C)C)c4)c(=O)oc3c2C)OC1(C)C`, for which the call was inactive.

As for `CC(C)C(=O)OCCc1ccccc1`, the result was inactive.

With `CC(C)CC(=O)O`, the call was inactive.

On to `COc1cc(NS(=O)(=O)c2ccc(N)cc2)nc(OC)n1`, for which the call was inactive.

As for `CCCCOC(=O)c1ccccc1`, the compound was classed as inactive.

Take `Nc1cccc(O)c1`: the outcome was inactive.

With `C=COCCOCCOCCOC=C`, the compound was called inactive.

`c1ccc2nccnc2c1`: the compound was called inactive.

For `C[Si](C)(C)C`, the compound was called inactive.

As for `CCCCNc1ccc(C(=O)OCCN(C)C)cc1`, the call was inactive.

As for `Cc1cc(NC(=O)C2=C(O)c3ccccc3S(=O)(=O)N2C)no1`, the compound was called inactive.

`COC(=O)C1CC(=O)C(C(=O)OC)CC1=O` (stereo not given): the activity change, negative = cytotoxicity was 5.88% [at 8.39 µM] (inactive).

Regarding `CN=C(NC#N)Nc1ccc(C2=NNC(=O)CC2C)cc1` (stereo not given), the result was inactive.

As for `CCC(C=O)CC`, the call was inactive.

As to `CCCOC(OCCC)OCCC`, the call was inactive.

With `CC(C)OC(=O)CCCCC(=O)OC(C)C`, the call was inactive.

With `CC1=CCC(C(C)C)=CC1`, the compound was classed as inactive.

With `OCCCCC(O)CO` (stereo not given), the result was inactive.

Turning to `C=C1CC/C=C(\C)CC[C@@H]2[C@@H]1CC2(C)C`, the compound was classed as inactive.

As for `COC(=O)CCCCCCCC(=O)OC`, the compound was called inactive.

For the compound `O=C(OCc1ccccc1)C(=O)OCc1ccccc1`, the call was inactive.

With `O=C(OCC(O)CO)c1ccccc1Nc1ccnc2c(C(F)(F)F)cccc12` (stereo not given), the compound was classed as inactive.

In the case of `C#CC(C)N(C)C(=O)Nc1ccc(Cl)cc1` (stereo not given), the call was inactive.

As to `BrCc1cccc(Oc2ccccc2)c1`, the outcome was inactive.

`COCCOC(=O)C1=C(C)NC(C)=C(C(=O)OC(C)C)C1c1cccc([N+](=O)[O-])c1` (stereo not given): the outcome was inactive.

As to `CC(C)N(c1ccccc1)C(C)C`, the compound was classed as inactive.

Take `O=Cc1ccc(Cl)c(Cl)c1`: the call was inactive.

As for `CCCCOCCOC(=O)COc1nc(Cl)c(Cl)cc1Cl`, the outcome was inactive.

On to `COc1cc2c(cc1OC)[C@@H]1CC(=O)[C@@H](CC(C)C)CN1CC2`, for which the compound was called inactive.

Take `CC(CN)CC(C)(C)CCN` (stereo not given): the compound was classed as inactive.

In the case of `CCCCCOC(=O)CCC`, the call was inactive.

With `NC(CO)C(=O)NNCc1ccc(O)c(O)c1O` (stereo not given), the result was inactive.

For the compound `O=C1c2ccccc2C(=O)C1c1ccccc1`, the outcome was inactive.

As for `CCOC(=O)CC(=O)c1ccccc1`, the compound was classed as inactive.
